Results filed as inconclusive are left out. Active and inactive are the calls of the source. Rule for the calls: active = hit-call score of the fitted dose curve at least 0.9, where 1 is the maximum; inconclusive = response in the unintended direction; inactive = score below 0.9.
Target: Nuclear receptor subfamily 1 group I member 2 (Homo sapiens) (UniProt O75469)
Test: ATG_PXR_TRANS: Attagene TRANS-FACTORIAL HepG2 Assay for human Pregnane X Receptor (PXR) (AID 2283008)
Procedure: ATG_TRANS is a cell-based, multiplexed-readout assay that uses HepG2, a human liver cell line, with measurements taken at 24 hours after chemical dosing in a 24-well plate.ATG_PXR_TRANS is one of 30 assay component(s) measured or calculated from the ATG_TRANS assay. It is designed to make measurements of mRNA induction, a form of inducible reporter, as detected with fluorescence intensity signals by Reverse transcription polymerase chain reaction (RT-PCR) and Capillary electrophoresis technology.Data from the assay component ATG_PXR_TRANS was analyzed into 1 assay endpoint. This assay endpoint, ATG_PXR_TRANS, was analyzed in the positive analysis fitting direction relative to DMSO as the negative control and baseline of activity. Using a type of inducible reporter, measures of mRNA for gain-of-signal activity can be used to understand the reporter gene at the transcription factor-level as they relate to the gene NR1I2. Furthermore, this assay endpoint can be referred to as a primary readout, because this assay has produced multiple assay endpoints where this one serves a reporter gene function. To generalize the intended target to other relatable targets, this assay endpoint is annotated to the nuclear receptor intended target family, where the subfamily is non-steroidal.
Human liver HepG2 cells are transiently transfected with multiple reporter transcription units (MRTUs) in 6-well plates using FuGene 6 reagent (Roche; 3 ml FuGene/1 mg DNA). The MRTU constructs are regulated by a cis-regulating element (promoter). […] A major difference between the CIS and TRANS system is that in CIS activities of endogenous TFs are measured, whereas the TRANS assay evaluates changes in activities of exogenous, chimeric NR-Gal4 proteins. […] At the end of 24 hour incubation, total RNA was isolated using TriZol reagent (Invitrogen). The isolated RNA is then reverse-transcribed using oligo(dT) primer and Mo-MLV reverse transcriptase (Invitrogen) with DNAse I (Ambion) treatment for 30 min. The one-tenth of the produced cDNA was amplified by PCR using Taq DNA polymerase (Invitrogen) and two reporter sequence-specific primers. The PCR products were fluorescently labeled by primer extension with 6-arboxyfluorescein (6-FAM) 5'-labeled reporter sequence-specific primer (2 min at 95 C, 20 s at 68 C and 10 min at 72 C) and these products were digested with 5U of HpaI (New England Biolabs) for 2h at 37 C. The fragments were purified using Qiaquick PCR columns (Qiagen), analyzed on an ABI 3130xL genetic analyzer (Applied Biosystems) with peak positions identified by using a set of X-rhodamine (ROX)-labeled MapMarker1000 molecular weight standards (BioVentures). The raw capillary electrophoresis data was processed using Attagraph software (Attagene).

Chain of Nuclear receptor subfamily 1 group I member 2 (Homo sapiens) (O75469 whole entry, looked up): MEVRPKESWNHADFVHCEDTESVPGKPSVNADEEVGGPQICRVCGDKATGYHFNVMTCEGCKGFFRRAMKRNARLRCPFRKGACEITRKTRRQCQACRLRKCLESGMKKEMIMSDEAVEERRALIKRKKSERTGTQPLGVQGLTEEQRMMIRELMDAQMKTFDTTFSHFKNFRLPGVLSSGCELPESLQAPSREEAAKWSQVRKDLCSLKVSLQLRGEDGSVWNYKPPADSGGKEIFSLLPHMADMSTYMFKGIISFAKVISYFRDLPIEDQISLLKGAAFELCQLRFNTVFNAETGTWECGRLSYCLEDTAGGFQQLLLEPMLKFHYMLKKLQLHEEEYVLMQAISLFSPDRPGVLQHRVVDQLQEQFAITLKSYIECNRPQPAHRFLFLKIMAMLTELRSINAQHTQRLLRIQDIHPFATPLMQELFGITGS

SMILES | outcome | AC50
O=C(O)c1nc(Cl)c(Cl)c(Cl)c1Cl | inactive | –
CN(C)CCC(c1ccc(Cl)cc1)c1ccccn1 (stereo not given) | inactive | –
O=C(OCc1ccccc1)c1ccccc1 | inactive | –
Cc1ccnc(N)c1 | inactive | –
F[B-](F)(F)F | inactive | –
Brc1ccc(Oc2ccc(Br)cc2)cc1 | – | 7.35 µM (active)
CCCCCCCC#N | inactive | –
CCC(C)(CCC(C)C)C(=O)O (stereo not given) | inactive | –
CN(C)N=Nc1ccccc1 | inactive | –
Oc1ccc(Cl)cc1C1CCCC1 | – | 9.24 µM (active)
CCCCCCC1CCC(=O)O1 (stereo not given) | inactive | –
CC(=O)CCc1ccccc1 | inactive | –
CCCCCC1CCCC(=O)O1 (stereo not given) | inactive | –
Oc1ccc(Oc2ccccc2)cc1 | inactive | –
CN1CCCC1 | inactive | –
Cc1cc(-n2nc3ccc(Cl)cc3n2)c(O)c(C(C)(C)C)c1 | inactive | –
O=C(C1CCCCC1)N1CC(=O)N2CCc3ccccc3C2C1 (stereo not given) | – | 8.4 µM (active)
CC(C)=CCOC(=O)c1ccccc1 | inactive | –
COC(=O)c1ccccc1 | inactive | –
C=C(C)C(=O)OCC1CCCO1 (stereo not given) | inactive | –

SMILES | outcome | AC50
C[C@H]1C[C@H]2[C@@H]3CCC4=CC(=O)C=C[C@]4(C)[C@@]3(F)[C@@H](O)C[C@]2(C)[C@@]1(O)C(=O)CO | – | 0.685 µM (active)
c1ccc(CNc2ncnc3nc[nH]c23)cc1 | inactive | –
CCCCCCC(O)CCCCCCCCCCC(=O)OC (stereo not given) | inactive | –
N#CCN(CC#N)CCN(CC#N)CC#N | inactive | –
O=C(O)c1cc(Cl)cc(Cl)c1O | inactive | –
Cc1cc(O)cc(C)c1Cl | inactive | –
CCCCCC[C@@H](O)C/C=C\CCCCCCCC(=O)O | inactive | –
COc1c2occc2cc2ccc(=O)oc12 | – | 14.5 µM (active)
C[Si](C)(C)O[Si](C)(C)O[Si](C)(C)C | inactive | –
CC1(C)S[C@@H]2[C@H](NC(=O)[C@H](N)c3ccccc3)C(=O)N2[C@H]1C(=O)O | inactive | –
O=C1NC(=O)[C@@H]2CC=CC[C@H]12 | inactive | –
CN(C)Cc1cc(C(C)(C)C)c(O)c(C(C)(C)C)c1 | inactive | –
C=CC(C)(CCC=C(C)C)OC(=O)c1ccccc1 (stereo not given) | – | 8.68 µM (active)
CCCOCCC | inactive | –
O=C1CCCCCCCCCCCCCC1 | – | 26.6 µM (active)
CCCCn1cc[n+](C)c1 | inactive | –
c1cc(N(CC2CO2)CC2CO2)ccc1Cc1ccc(N(CC2CO2)CC2CO2)cc1 (stereo not given) | inactive | –
CC[N+](CC)(CC(=O)Nc1c(C)cccc1C)Cc1ccccc1 | inactive | –
O=C(C(=O)c1ccccc1)c1ccccc1 | – | 11.3 µM (active)
CC1=CCCC(C)(C)C12CCC(C)O2 (stereo not given) | – | 2.53 µM (active)

From PubChem BioAssay (EPA / NIEHS)
